Bioassay records from PubChem BioAssay.
Sampled rows, rich in hits. Any-hit rate of the full collection: about 19%.
TDP1 cell CPT: DT40-hTDP1 cell growth loss with CPT | chicken DT40 Tdp1-/-;hTDP1 cells + 20 nM CPT, ATP luminescence, 48 h | Potency, µM (doses to about 46.2 µM), for inactives: top-dose activity change, negative = growth inhibition, hits mostly inhibitors | 12% of 420,000 active; also: nearly all actives have a fitted effect of over 55% in size
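Chicken DT40 Tdp1-/- cells stably complemented with human TDP1 were seeded at 400 cells/well in medium containing 20 nM camptothecin, exposed to pin-transferred compounds, and grown at 37 °C for at least 48 hr. Viability was read as ATP luminescence.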
KB-3-1 tox: kills parental KB-3-1 adenocarcinoma cells | KB-3-1 viability, CellTiter-Glo ATP luminescence, 72 h | 1.4% of 400,000 active | Potency, µM (top dose mostly 46.1 µM), most hits filed as cytotoxic | AID 1347075; also: nearly all actives have a fitted effect of over 60% in size
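KB-3-1 parental drug-naive adenocarcinoma cells in DMEM/10% FBS, incubated 72 h at 37 C with pin-transferred compounds across a concentration series. Viability by CellTiter-Glo luminescence; concentration-response curves fitted after normalization.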
DT40 TDP1 no CPT: qHTS for Inhibitors of human tyrosyl-DNA phosphodiesterase 1 (TDP1): qHTS in cells in absence of CPT. DT40 Tdp1-/- hTDP1 cells, no CPT, ATP luminescence, 48 h. Potency, µM (doses to about 46.2 µM), for inactives: at the highest dose activity change, negative = growth inhibition, actives largely listed as inhibitors. 15% of 420,000 active; also: nearly all actives have a fitted effect of over 55% in size
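Compound effects on proliferation are scored in DT40 Tdp1-/-;hTDP1 cells in the absence of CPT. ATP levels (CellTiter-Glo luminescence) are recorded after a ≥48 hr, 37 °C incubation.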
HT1080 IDH1KD tx: kills HT-1080 cells with IDH1 knockdown; 2% of 360,000 active; AID 686971; Potency, µM (highest dose often 46.1 µM), without a hit: at the highest dose activity, negative = toxicity, usual class: cytotoxic; HT-1080 IDH1 knockdown viability, ATP luminescence, 48 h;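 also: 0% = DMSO wells and -100% = cell-free medium wells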
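HT-1080-IDH1KD cells (IDH1 knocked down), 750/well in RPMI with 5% FBS, treated with compound 48 h at 37 degrees C. Viability by CellTiter-Glo luminescence, normalised to DMSO and no-cell wells; concentration-response curves classed.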
HT1080-NT tox: kills 2HG-producing HT-1080-NT fibrosarcoma cells. HT-1080-NT fibrosarcoma viability, CellTiter-Glo ATP luminescence, 48 h. Potency, µM (doses to about 46.1 µM), for the others: at the highest dose activity, negative = less viability, hits mostly cytotoxic. 1.6% of 360,000 active. AID 686970;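 also: NT is the 2HG producing partner of a matched IDH1 knockdown line; 0% = DMSO-treated cells and -100% = media-only wells without cells; nearly all actives have a fitted effect of over 55% in size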
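Fibrosarcoma NT cells, 750 per well in 5% FBS RPMI, were exposed to compound for 48 hours. Viability: CellTiter-Glo luminescence.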
KB-V1 cytotox: kills drug-selected multidrug resistant KB-V1 cells | Potency, µM (doses to about 46.1 µM), usual class: cytotoxic | AID 1347076 | KB-V1 MDR cells viability, CellTiter-Glo, 72 h | 3.4% of 400,000 active; also: nearly all actives have a fitted effect of over 60% in size
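KB-V1 MDR subline cells in DMEM (phenol-red free, 10% FBS) exposed to compounds in qHTS concentration series for 72 h at 37 degrees C. Viability read by CellTiter-Glo luminescence; concentration-effect curves fitted after normalization and correction.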
Starred values were filed as active, the others as inactive. Calls follow the shape of the dose curve; as a rule, active = well fitted curve in the direction sought with a large enough effect; inconclusive = small, poorly fitted or top-dose-only effect, or another doubt; inactive = no such curve, though single readings can be large; an effect the other way counts as inactive or inconclusive. Unless noted, % is scaled to controls: 0 for no effect and ±100 for the full control effect; potency is read from the fitted curve at half-maximal effect.

Cc1ccc(-n2c(C)cc(/C=N/NC(=O)CN(c3ccc(C)cc3C)S(C)(=O)=O)c2C)cc1 was read as TDP1 cell CPT inconclusive, KB-3-1 tox inactive, DT40 TDP1 no CPT 20.6µM*, HT1080 IDH1KD tx inconclusive, HT1080-NT tox inconclusive and KB-V1 cytotox inactive.
COc1ccc(NC(=O)Cn2c(=O)oc3cc(S(=O)(=O)N4CCC(C)CC4)ccc32)c(OC)c1 was read as TDP1 cell CPT 20.6µM*, KB-3-1 tox inconclusive, DT40 TDP1 no CPT 8.2µM* and KB-V1 cytotox inactive.
Screening O=C(c1cccc(NS(=O)(=O)c2ccc(Br)cc2)c1)N1CCN(c2ccccc2O)CC1 returned TDP1 cell CPT -4.1%, KB-3-1 tox inactive, DT40 TDP1 no CPT -19.7%, HT1080 IDH1KD tx -13.3%, HT1080-NT tox -12.5% and KB-V1 cytotox inactive.
`Cc1cc(C)c2c(=O)cc(C(=O)Nc3ccc(S(=O)(=O)Nc4onc(C)c4C)cc3)oc2c1` gave TDP1 cell CPT -10.3% and DT40 TDP1 no CPT -14.9%.
`CC(C)c1nc2c(s1)CCc1onc(-c3cccc([N+](=O)[O-])c3)c1-2` gave TDP1 cell CPT inconclusive, KB-3-1 tox inactive, DT40 TDP1 no CPT 23.1µM*, HT1080 IDH1KD tx 11.2%, HT1080-NT tox 13.8% and KB-V1 cytotox inactive.
O=C(c1cnccn1)N1CCc2c([nH]c3ccccc23)C1c1cccc(Cl)c1 (stereo not given) was read as TDP1 cell CPT -25.4%, KB-3-1 tox inconclusive, DT40 TDP1 no CPT -10.9%, HT1080 IDH1KD tx -24.0%, HT1080-NT tox -13.9% and KB-V1 cytotox 23.1µM*.
CC(C)CN(C(=O)c1ccc(=O)n(C)n1)c1nc2ccccc2s1 was read as TDP1 cell CPT inconclusive, KB-3-1 tox inactive, DT40 TDP1 no CPT inconclusive, HT1080 IDH1KD tx 13.1%, HT1080-NT tox 13.7% and KB-V1 cytotox inactive.
Screening COc1ccc(Cl)cc1NC(=O)CN(C)CC(=O)N(CC(C)C)c1c(N)n(CC(C)C)c(=O)[nH]c1=O returned TDP1 cell CPT 13.0%, KB-3-1 tox inactive, DT40 TDP1 no CPT -1.1%, HT1080 IDH1KD tx -5.3%, HT1080-NT tox -5.5% and KB-V1 cytotox inconclusive.
For COc1ccc(Cl)cc1NC(=O)CN(C)C(=O)c1sc2ccccc2c1Cl the results were TDP1 cell CPT 16.4µM*, KB-3-1 tox inconclusive, DT40 TDP1 no CPT inconclusive, HT1080 IDH1KD tx inconclusive, HT1080-NT tox inconclusive and KB-V1 cytotox inconclusive.
For COC(=O)c1ccccc1NC(=O)CCc1c(C)nc2c(c(C)nn2-c2ccccc2)c1C the results were TDP1 cell CPT 2.4%, KB-3-1 tox inactive, DT40 TDP1 no CPT -8.3% and KB-V1 cytotox inactive.
`N#CCC(=O)N/N=C/c1ccc(OS(=O)(=O)c2ccccc2)cc1` gave TDP1 cell CPT inconclusive, KB-3-1 tox inactive, DT40 TDP1 no CPT -29.9%, HT1080 IDH1KD tx 7.8%, HT1080-NT tox 3.2% and KB-V1 cytotox inactive.
Screening O=C(NN=Cc1ccccc1O)C1CC1 returned TDP1 cell CPT 5.8µM*, KB-3-1 tox inactive, DT40 TDP1 no CPT 10.3µM*, HT1080 IDH1KD tx -4.5%, HT1080-NT tox 1.3% and KB-V1 cytotox inconclusive.
Screening O=C(O)c1ccc(CSc2nnnn2-c2ccc(F)cc2)cc1 returned TDP1 cell CPT -3.4%, KB-3-1 tox inactive, DT40 TDP1 no CPT 10.4%, HT1080 IDH1KD tx 3.7%, HT1080-NT tox 1.3% and KB-V1 cytotox inactive.
Screening Cc1nc([N+](=O)[O-])cn1CC(O)c1ccc2c(c1)OCCO2 (stereo not given) returned TDP1 cell CPT -7.5%, KB-3-1 tox inactive, DT40 TDP1 no CPT 3.4% and KB-V1 cytotox inactive.
`O=c1c2cccnc2n(Cc2ccc(Cl)cc2)c(=O)n1Cc1ccc(F)cc1` gave TDP1 cell CPT inconclusive, KB-3-1 tox inactive, DT40 TDP1 no CPT 8.2µM* and KB-V1 cytotox inconclusive.
For Cc1cccc(C)c1OCCn1c(C2CC(=O)N(Cc3ccc(F)cc3)C2)nc2ccccc21 (stereo not given) the results were TDP1 cell CPT inconclusive, KB-3-1 tox inactive, DT40 TDP1 no CPT 18.4µM* and KB-V1 cytotox inactive.
For COc1ccc(OC(F)(F)F)cc1CC1(C)C(=O)Nc2ccc(S(=O)(=O)NC3CCCCC3)cc21 (stereo not given) the results were TDP1 cell CPT 20.6µM*, KB-3-1 tox inconclusive, DT40 TDP1 no CPT inconclusive, HT1080 IDH1KD tx inconclusive, HT1080-NT tox inconclusive and KB-V1 cytotox inactive.
`CCC1(C)Cc2ccccc2-c2nc(NCCCO)n(C)c(=O)c21` (stereo not given) gave TDP1 cell CPT inconclusive, KB-3-1 tox inactive, DT40 TDP1 no CPT inconclusive, HT1080 IDH1KD tx 2.6%, HT1080-NT tox 4.0% and KB-V1 cytotox inactive.
Screening O=C(C[C@@H]1C/C=C/CC[C@@H](Cc2ccc(F)cc2)C(=O)O[C@@H](c2ccccc2)CNC1=O)NCCO returned TDP1 cell CPT inconclusive, KB-3-1 tox inactive, DT40 TDP1 no CPT 18.4µM*, HT1080 IDH1KD tx -0.9%, HT1080-NT tox -15.9% and KB-V1 cytotox inactive.
`COc1ccc(Br)cc1CNc1ccc(O)cc1` gave TDP1 cell CPT inconclusive, KB-3-1 tox inactive, DT40 TDP1 no CPT inconclusive, HT1080 IDH1KD tx inconclusive, HT1080-NT tox inconclusive and KB-V1 cytotox inactive.
